AMA1 RON2 block = AMA1-RON2 (P. falciparum) interaction inhibition | AID 720542 | actives 0.2% (n = 360,000) | Potency, µM (titrated, usually from 58.2 µM), inactives show top-dose activity change, negative = inhibition, most hits filed as inhibitors | AlphaScreen AMA1-biotinylated RON2 peptide binding;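 further: 0% = vehicle wells and -100% = peptide control; nearly all actives have a fitted effect of over 45% in size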
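AMA1 (3D7) with his tag at 25 nM final met compounds first, then biotinylated RON2 peptide at 25 nM; detection used donor plus acceptor beads, 10 µg/mL apiece, read by AlphaScreen after 30 min at room temperature.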
SARS PLpro yeast = blocks SARS-CoV papain-like protease in a yeast assay. AID 485353. actives 0.19% (n = 330,000). S. cerevisiae expressing SARS-CoV PLpro, growth rescue. Potency, µM (titrated, usually from 32.9 µM), inactives show at the top dose activity, positive = growth rescue, actives largely listed as activators; calls by dose curve; further: 0% is about no effect; nearly all actives have a fitted effect of over 55% in size
Pf growth 48h = inhibits P. falciparum growth in the first generation, 48 h. P. falciparum luciferase growth in erythrocytes, 48 h. Potency, µM (doses to about 28.7 µM), for inactives: at the top dose activity change, negative = inhibition, most hits filed as inhibitors. actives 5.9% (n = 310,000). AID 504832; further: on the % scale 0 is the no-effect control and ±100 the full control effect
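Luciferase-expressing P. falciparum in infected erythrocytes (2% hematocrit, 0.1% parasitemia final) in RPMI 1640/0.5% Albumax were exposed to compound for 48 hours at 37 C, 5% CO2; growth read as luminescence.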
Pf growth 96h = P. falciparum growth inhibition at 96 hours; P. falciparum luciferase reporter growth, 96 h; Potency, µM (top dose mostly 28.7 µM), inactives show at the highest dose activity change, negative = inhibition, actives largely listed as inhibitors; actives 6.9% (n = 320,000); AID 504834; further: on the % scale 0 is the no-effect control and ±100 the full control effect
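Compounds incubated with erythrocytes infected by luciferase-expressing P. falciparum (2% hematocrit, 0.05% parasitemia final) for 96 hours, 37 C in 5% CO2. Growth inhibition scored as decreased luciferase luminescence.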
Numbers without * were called inactive; ? = inconclusive; nt = not tested or not shown; [ ] = remark or other dose. Most compounds without a hit are left out; they make up all but 9.4% or so of the library. Unless noted, the call rests on the fitted dose curve; in most records, active means well fitted curve in the direction sought with a large enough effect; inconclusive means small, poorly fitted or top-dose-only effect, or another doubt; inactive means no such curve, though single readings can be large; an effect the other way counts as inactive or inconclusive. Potency means the concentration at half of the fitted maximal effect.

SMILES | AMA1 RON2 block | SARS PLpro yeast | Pf growth 48h | Pf growth 96h
Cc1onc(-c2ccccc2Cl)c1C(=O)Nc1ccc(-c2cn3cccnc3n2)cc1 | -1% | 5% | 10µM* | ?
O=C(C1CCC1)N1CCc2cc(S(=O)(=O)N3CCN(c4ccccn4)CC3)ccc21 | -4% | 0% | 10µM* | -2%
COCCn1c(SCC(=O)Nc2ccc(C(C)=O)cc2)nnc1-c1ccco1 | -8% | -4% | 3% | -4%
CCN(CC)S(=O)(=O)c1cccc(-c2nnc(SCC(=O)c3ccc(Cl)s3)n2C)c1 | 1% | -2% | 13µM* | 58%
Cc1ccccc1C(=O)NN1CC(C(=O)OCc2ccc(Cl)c(Cl)c2)CC1=O (centres undefined) | 14% | -2% | -1% | 24%
CC(=O)c1sc2c(c1OC(=O)c1ccc(Cl)cc1Cl)c(=O)n(-c1ccccc1)c(=S)n2-c1ccccc1 | -11% | 2% | ? | ?
O=C(CSc1n[nH]c(-c2ccccc2)n1)Nc1ncc(Br)cc1Br | 4% | 1% | 7% | 2.9µM*
COC(=O)C1C(c2ccccc2)C(C(=O)OCc2ccco2)C1c1ccccc1 (centres undefined) | 11% | -77% | 10µM* | -4%
COc1ccc2c(c1)c(/C=N/Nc1nc3ccccc3[nH]1)c(C)n2C | -2% | 0% | 1.5µM* | 1.7µM*
Cc1ccc2cc(/C=N/NC(=O)c3ccc(F)cc3)c(Cl)nc2c1 | 9% | 2% | 10% | 24%
O=C(c1ccccc1F)N1CCN(S(=O)(=O)c2ccc3c(c2)OCCO3)CC1 | 8% | 4% | nt | 9.3µM*
Cc1ccc(S(=O)(=O)N2[C@@H](CO)CO[C@H]2CC(=O)c2cccc3ccccc23)cc1 | -8% | nt | nt | nt
C/C(=N\NC(=O)C(O)c1ccccc1)c1ccc(Cl)cc1 (centres undefined) | -2% | 1% | -19% | 4.1µM*
COc1ccccc1CNCC(=O)Nc1cc(S(=O)(=O)N2CCCCCC2)ccc1Cl | 43% | -2% | 9.3µM* | ?
CN(CCCC[C@H](CNCc1ccc(-c2ccccc2)cc1)N1C[C@H](c2ccccc2)N(CCc2ccc(Cl)c(Cl)c2)C(=O)C1=O)Cc1ccc(-c2ccccc2)cc1 | nt | -13% | ? | 3.7µM*
COCCN(C(=O)CCC(=O)Nc1cc(C)on1)C(C(=O)NC1CCCC1)c1ccccc1C (centres undefined) | 0% | 1% | ? | 1%
COC(=O)[C@@]1(Cc2ccc(F)cc2)[C@H]2c3cc(C(=O)N4CCCC4)n(CCc4ccccn4)c3C[C@H]2CN1C(=O)c1ccccc1 | 11% | -5% | 3.3µM* | 2.1µM*
Cc1cc(C)nc(SCCC(=O)N2CCOCC2)n1 | -3% | -8% | 1% | nt
CC1(C(=O)OCC(=O)Nc2ccc(Cl)cn2)CC1(Cl)Cl (centres undefined) | 3% | -10% | nt | nt
O=C(NCc1ccccn1)Nc1ccc(Br)cc1 | 15% | 24% | 13% | 1.7µM*
Cc1ccc(C(=O)COC(=O)COc2ccccc2O)cc1C | -7% | 0% | nt | nt
COc1cc(/C=N/NC(=O)c2cc(O)cc(O)c2)ccc1OC(=O)c1ccccc1 | ? | 7% | -20% | ?
CC(=O)Oc1ccc(/C=C/c2nc3ccccc3c(=O)o2)cc1 | 7% | -1% | 168% | 12µM*
COc1cc(C(=O)NCC(c2ccco2)N2CCCC2)ccc1OCc1c(C)noc1C (centres undefined) | 40% | -1% | 12µM* | ?
CCC(C)(C)NC(=O)C(c1ccncc1)N(C(=O)c1sc(C)nc1C)c1ccc(C)cc1 (centres undefined) | -4% | 1% | 9.3µM* | 20%
SMILES | AMA1 RON2 block | SARS PLpro yeast | Pf growth 48h | Pf growth 96h
CCC(=O)NC(c1ccc(C)cc1)c1cc([N+](=O)[O-])c2cccnc2c1O (centres undefined) | 27%[11.6 µM] | 3.2µM* | ? | 20%
O=C(CCCSc1nc2ccccc2[nH]1)NCc1ccccc1F | -19% | 0% | 9% | 1%
CC1(C)CC(=O)C2=C(C1)OC(N)=C(C#N)C2c1ccccc1[N+](=O)[O-] (centres undefined) | -8% | 0% | 7% | 51%
CCC(=O)Nc1nc2ccccc2n1Cc1ccccc1Cl | 74% | 4% | 3.3µM* | 2.9µM*
COc1cc(C(=O)COC(=O)C2CCCCC2)cc(OC)c1OC | 3% | -11% | nt | nt
CCc1nc(SCC#N)c(C#N)cc1C | nt | -2% | 0% | 21%
CCC(=O)N1CCc2cc(Br)cc(S(=O)(=O)CCC(=O)N(C)c3cccc(C)c3)c21 | nt | -3% | 12µM* | 5.2µM*
Cc1ccc([N+](=O)[O-])c(NC2OC(CO)C(O)C2O)c1 (centres undefined) | 5% | 3% | -18% | 5.2µM*
O=S(=O)(c1ccc(Cl)c(NC(=S)Nc2cccc(O)c2)c1)N1CCOCC1 | 44% | 9% | 28% | 18%
O=C(Nc1cccc(C(F)(F)F)c1)Oc1ccc(Cl)c2cccnc12 | 12% | -12% | 2.6µM* | 2.3µM*
Cc1ccc(CCN2CC(C(=O)NCCCN(C)Cc3ccccc3)CC2=O)cc1 (centres undefined) | 3% | -10% | 24% | 73%
Cc1nn(-c2ccccc2)c2c1C(c1ccc(Cl)cc1)N(c1ccccc1)C(=O)N2 (centres undefined) | -3% | -34% | 13µM* | 13µM*
COc1ccc(CNC(=O)c2c(C)nc3ccccn23)cc1 | 4% | -9% | -11% | ?
Nc1ccc(O)c(-c2nc3ccccc3s2)c1 | 21% | -5% | ? | ?
Cc1ccc(/C=C2\C(=N)N3N=C(CC(=O)N4CCCCC4)SC3=NC2=O)cc1 | 43% | -4% | 39% | 8%
CN(C)C(=O)C(Sc1ccc(S(=O)(=O)N2CCCC2)cn1)c1ccccc1 (centres undefined) | 11% | 0% | 15µM* | ?
COc1cc2c(cc1OC)C(c1cc(OC)c(OC)cc1[N+](=O)[O-])N(C(C)=O)CC2 (centres undefined) | -11% | 1% | 14% | 0%
Cc1cc(OCCCCN2C(=O)NC(C)(C)C2=O)ccc1[N+](=O)[O-] | 16% | 0% | 74% | 15%
CN1CCN(c2nc(-c3ccccc3)c3cc(Cl)ccc3n2)CC1 | -8% | -6% | ? | 5%
COc1ccc(CNC(=O)C(OC(=O)c2ccco2)c2ccccc2F)cc1 (centres undefined) | 6% | 1% | 58% | -10%
COc1cc(NC(=O)CSc2nnc(-c3ccncc3)n2C2CCCCC2)ccc1NC(=O)c1ccco1 | -2% | -3% | nt | ?
Cc1onc(-c2ccccc2Cl)c1C(=O)Nc1cccc2cccnc12 | -2% | -10% | 9.3µM* | ?
COc1cc(OC)cc(C(=O)NCC(=O)OCC(=O)N2CCc3ccccc32)c1 | 2% | 2% | -7% | -4%
Cc1ccc(-c2c(C(=O)N/N=C/c3ccc(C)o3)nnn2-c2nonc2N)cc1 | 109% | -2% | ? | 2.3µM*
COC(=O)CNC(c1ccccc1Cl)c1cc(Br)ccc1NS(=O)(=O)c1ccc(C)cc1 (centres undefined) | 46% | -20% | 3.3µM* | -10%
COc1ccc(S(=O)(=O)n2ccc(C)n2)cc1C | 10% | -1% | 7% | nt

Screening data: PubChem, National Center for Advancing Translational Sciences (NCATS)
